High-throughput results as filed in PubChem BioAssay.
CDC25B CDK2 inh = primary biochemical HTRF screen for blockers of M-phase inducer phosphatase 2 binding to CDK2/cyclin A. P30305+P24941. HTRF CDC25B-CDK2/CyclinA binding, anti-His/anti-Flag; hits give high values. z-score (test concentration not listed). hit rate 0.72% among 94,000; in the data active = z-score above about 3.2
TAR Tat displ = TAR RNA-Tat peptide displacers, HIV-1, primary screen, biochemical, FRET, FAM/TAMRA-labeled Tat; HIV-1 TAR RNA, Tat peptide displacement FRET; hits give high values; z-score (concentration not given with the values); hit rate 0.6% among 100,000; AID 1259389, 2018; active = z-score of 3 or more in at least 2 runs
* marks the source's active call; other numbers are inactive results; ! = not confirmed by another sample. An excerpt weighted towards active compounds, which were near 0.9% of everything screened.

Screening CCC(C)(C)C1CCc2sc3ncnc(N4CCOCC4)c3c2C1 (stereo not drawn) returned CDC25B CDK2 inh -0.87.
Cc1nn(-c2nc3ccccc3[nH]2)c2c1C(c1cc(F)cc(F)c1)CC(=O)N2 (stereo not drawn) was read as TAR Tat displ 1.5.
For Cc1ccc(-n2ncc3c(N(CCO)Cc4ccccc4)ncnc32)cc1C the results were TAR Tat displ 2.1.
`O=S1(=O)N=C(C2CCCCC2)Nc2ccc(S(=O)(=O)N3CCCCC3)cc21` gave CDC25B CDK2 inh -1.8 and TAR Tat displ 0.68.
O=C1c2[nH]nc(-c3ccccc3O)c2C(c2ccc(OCc3ccccc3)cc2)N1Cc1ccco1 (stereo not drawn) was read as CDC25B CDK2 inh -0.35 and TAR Tat displ -0.46.
Screening O=c1[nH]c2ccc(S(=O)(=O)N3CCN(c4ccccc4)CC3)cc2[nH]c1=O returned CDC25B CDK2 inh -0.51.
`O=C(O)c1sccc1S(=O)(=O)Nc1ccccc1N1CCOCC1` gave CDC25B CDK2 inh 19*.
`C=CCSc1nnc(NC(=O)c2cc(=O)c3cc(CC)ccc3o2)s1` gave CDC25B CDK2 inh -0.88 and TAR Tat displ 9.8*.
Cc1ccc(N2CSC3=C(C#N)C(c4cccs4)CC(=O)N3C2)cc1 (stereo not drawn) was read as CDC25B CDK2 inh 4.1* and TAR Tat displ -0.6.
For CC1CC(C)CN(C(=O)CSC2=Nc3ccccc3C3=NC(Cc4c[nH]c5ccccc45)C(=O)N23)C1 (stereo not drawn) the results were TAR Tat displ 5.4*.
Screening COCCNc1nc2c(S(=O)(=O)c3ccc(Br)cc3)nnn2c2ccsc12 returned TAR Tat displ -1.3.
For CCCn1c2ccccc2c2nnc(SC(CC)C(=O)Nc3cc(C)on3)nc21 (stereo not drawn) the results were CDC25B CDK2 inh 17* and TAR Tat displ -0.8.
Screening CCOc1ccccc1CN(CCc1ccc2c(c1)OCO2)Cc1cccnc1 returned CDC25B CDK2 inh -0.39.
`COC(=O)c1c(SCC(=O)Nc2cc(F)ccc2F)[nH]c2ccc(Cl)cc2c1=O` gave TAR Tat displ 0.87.
CCOC(=O)C1CCN(C2=NC(=O)/C(=C\c3cc(OC)ccc3OC)S2)CC1 was read as CDC25B CDK2 inh -3.2.
Cn1c(=O)[nH]c2nnc(-c3ccc4c(c3)OCO4)nc2c1=O was read as CDC25B CDK2 inh -1.3 and TAR Tat displ -0.58.
Cc1ccc(/C=C/c2nn3c(-c4ccco4)nnc3s2)cc1C was read as CDC25B CDK2 inh 3.9 and TAR Tat displ 17*.
`Fc1ccc(CNc2nc3ccccc3c3nc(-c4cccnc4)nn23)cc1` gave CDC25B CDK2 inh -2.8.
For Cc1ccc(OCc2nn3c(Cn4nnc5ccccc54)nnc3s2)cc1 the results were CDC25B CDK2 inh -1.3 and TAR Tat displ 1.4.
`CCOc1ccc(C2CC(=O)N3CN(C(C)c4ccccc4)CSC3=C2C#N)cc1` (stereo not drawn) gave CDC25B CDK2 inh 5.3* and TAR Tat displ 3.2.
O=C1/C(=C\c2ccc(O)c(O)c2)Oc2c1ccc(O[C@@H]1O[C@H](CO)[C@@H](O)[C@H](O)[C@H]1O)c2O was read as TAR Tat displ 16*.
O=C(Cc1csc(-c2ccccc2)n1)Nc1nc(-c2ccccc2)cs1 was read as CDC25B CDK2 inh 0.55 and TAR Tat displ 0.46.
NC(=O)c1nc(Nc2ccccc2)sc1NC(=O)c1cc(-c2ccco2)nc2ccccc12 was read as TAR Tat displ 20*.
`Cc1ssc(=S)c1-c1ccccc1` gave CDC25B CDK2 inh 5.7*.
For Cn1nc(C(=O)NCCCN2CCCC2=O)c2c1-c1ccccc1S(=O)(=O)C2 the results were CDC25B CDK2 inh -0.35 and TAR Tat displ 0.96.
COc1ccc2nc(NC(=O)Nc3cc(Cl)c(OC)cc3OC)sc2c1 was read as CDC25B CDK2 inh 1.3 and TAR Tat displ 5.3*.
Screening CN1CCc2nc3sc(C(=O)Nc4cccc(Cl)c4)c(N)c3cc2C1 returned CDC25B CDK2 inh -2 and TAR Tat displ -1.6.
For Fc1ccc(NC(=S)Nc2ccc3cn[nH]c3c2)cc1 the results were CDC25B CDK2 inh 20*.
Screening CC(=O)OCc1cnc(C)c2oc(=O)c(-c3nc(-c4ccc(Cl)cc4)cs3)cc12 returned CDC25B CDK2 inh 1.3 and TAR Tat displ -6.1.
For Nc1nc(-c2ccccc2Cl)nn1C(=O)c1ccc(Cl)cc1 the results were CDC25B CDK2 inh -0.6 and TAR Tat displ 0.13.
Cc1cc(C)nc(Nc2nc(-c3ccc(O)c(O)c3)cs2)n1 was read as CDC25B CDK2 inh 1.1 and TAR Tat displ 29*.
For O=C(O)/C=C/c1ccc(O)c(O)c1 the results were CDC25B CDK2 inh -1.6 and TAR Tat displ 5.3.
Cc1ccc(N2C(=O)c3ccccc3C2Nc2cccnc2)nc1 (stereo not drawn) was read as CDC25B CDK2 inh 12* and TAR Tat displ -0.5.
`CCOC(=O)C1=C(C)NC2=C(C(=O)C(C(=O)OC)C(C)C2)C1c1ccc(OC)c(Br)c1` (stereo not drawn) gave CDC25B CDK2 inh -0.71 and TAR Tat displ 1.4.
For Cn1cc(S(=O)(=O)c2ccccc2)c(=O)c2cc(Cl)ccc21 the results were CDC25B CDK2 inh -2 and TAR Tat displ 2.4.
Screening CC1O[P+]2(OC1C)OC(C)C(C)O2 (stereo not drawn) returned CDC25B CDK2 inh 5.2*.
Oc1cccc(-c2n[nH]c(=S)o2)c1 was read as CDC25B CDK2 inh -0.65.
For Cc1cc(NC(=O)c2csnn2)no1 the results were CDC25B CDK2 inh -0.36 and TAR Tat displ 1.2.
CC1CCN(C(=O)C2CCCN(S(=O)(=O)c3ccc4c(ccn4C)c3)C2)CC1 (stereo not drawn) was read as TAR Tat displ 0.78.
OCCNCc1cccc(Oc2nnnn2-c2ccccc2)c1 was read as TAR Tat displ 0.8.
For O=C(O)c1cc(O)ccc1O the results were TAR Tat displ 3.2.
`CC(C)Cn1cc(NC(=O)NCCCN2CCCC2)c2ccccc2c1=O` gave TAR Tat displ 1.
`O=c1c2cc3c(=O)n(Cc4cccs4)ccc3nc2ccn1Cc1cccs1` gave CDC25B CDK2 inh 0.7 and TAR Tat displ -0.75.
`CSc1ccc(CCNC(=O)Nc2ccc3snnc3c2)cc1` gave CDC25B CDK2 inh 0.6 and TAR Tat displ 2.1.
For Cc1ccc(-n2c(=O)[nH]c3nc(N4CCOCC4)sc3c2=O)cc1 the results were CDC25B CDK2 inh -1.1 and TAR Tat displ 0.65.
`O=C(c1ccc(N2C(=O)CCS2(=O)=O)cc1)N1CCc2ccccc21` gave CDC25B CDK2 inh -1.6 and TAR Tat displ 0.01.
For COCCN[C@H]1CS(=O)(=O)C[C@@H]1S(=O)(=O)c1ccc(NC(C)=O)cc1 the results were CDC25B CDK2 inh -1 and TAR Tat displ -1.3.
Screening CCOCCCN(Cc1ccco1)C(=O)c1nn(C)c2c1COc1ccccc1-2 returned CDC25B CDK2 inh -0.21 and TAR Tat displ 1.6.
O=c1c(O[C@@H]2O[C@H](CO)[C@H](O)[C@H](O)[C@H]2O)c(-c2ccc(O)c(O)c2)oc2cc(O)cc(O)c12 was read as TAR Tat displ 27*.
O=C(O)c1cnc[nH]1 was read as CDC25B CDK2 inh 3.9*.
